This note sets out measurements from PubChem BioAssay (EPA / NIEHS).

Structures are written as SMILES. Inconclusive results are not listed. Calls of active or inactive are those of the source. The calls were made as follows: active = hit-call score of the fitted dose curve at least 0.9, where 1 is the maximum; inconclusive = response in the unintended direction; inactive = score below 0.9.

Test [1] can be described thus: Tanguay_ZF_120hpf_YSE_legacy: (Legacy) Oregon State University Tanguay Lab 120 Hour Post-fertilization zebrafish Assay for Yolk Sac Edema (AID 2283634). The method in brief:
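Binary brightfield scoring of yolk sac edema at 120 hpf; DMSO baseline, gain-of-signal fitting. Dechorionated 5D larvae, one per well, static exposure 6–120 hpf, 28C, 0.64% DMSO. Dead embryos not scored.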

Test [2] in a line: Tanguay_ZF_120hpf_AXIS_legacy: (Legacy) Oregon State University Tanguay Lab 120 Hour Post-fertilization zebrafish Assay for Body Axis Malformation (AID 2283635). The method in brief:
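Embryos: 5D wild-type, pronase-dechorionated 4 hpf; static exposure 6–120 hpf, 28C, sealed, dark, 1 embryo/well, 0.64% DMSO. 120 hpf axis malformation scored present/absent; dead embryos excluded. Analysed as gain of signal vs DMSO.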

A short description of test [3]: Tanguay_ZF_120hpf_EYE_legacy: (Legacy) Oregon State University Tanguay Lab 120 Hour Post-fertilization zebrafish Assay for Eye Malformation (AID 2283636). The method in brief: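 Read-out is binary presence or absence of eye malformation, scored by brightfield microscopy at 120 hpf. Single larvae were exposed from 6 hpf in embryo medium containing 0.64% DMSO, with DMSO as baseline.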

A short description of test [4]: Tanguay_ZF_120hpf_SNOU_legacy: (Legacy) Oregon State University Tanguay Lab 120 Hour Post-fertilization zebrafish Assay for Snout Malformation (AID 2283637). The method in brief: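 Snout malformation read as a yes/no call on brightfield images of 120 hpf larvae (Tropical 5D strain). Static exposure began at 6 hpf on dechorionated embryos in 0.64% DMSO, with gain of signal analysed versus DMSO controls.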

Test [5] is described as follows: Tanguay_ZF_120hpf_JAW_legacy: (Legacy) Oregon State University Tanguay Lab 120 Hour Post-fertilization zebrafish Assay for Jaw Malformation (AID 2283638). The method in brief: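 Binary jaw-malformation calls at 120 hpf by brightfield imaging; DMSO (0.64% v/v) = baseline. Embryos: 5D wild-type, pronase-dechorionated, one per well from 6 hpf, static exposure, 28C, sealed, dark.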

A short description of test [6]: Tanguay_ZF_120hpf_OTIC_legacy: (Legacy) Oregon State University Tanguay Lab 120 Hour Post-fertilization zebrafish Assay for Otic Vesicle Malformation (AID 2283639). An outline of the steps:
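Tropical 5D wild-type zebrafish embryos were exposed statically in sealed, foil-covered plates at 28C until 120 hpf, with 0.64% (vol/vol) DMSO final. Otic vesicle malformation was scored present/absent by brightfield microscopy, with DMSO as baseline.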

The nature of test [7]: Tanguay_ZF_120hpf_CFIN_legacy: (Legacy) Oregon State University Tanguay Lab 120 Hour Post-fertilization zebrafish Assay for Caudal Fin Malformation (AID 2283649). An outline of the steps:
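Dechorionated 5D wild-type zebrafish, static exposure 6–120 hpf, 28C, sealed and dark, 0.64% v/v DMSO final. Binary fin-malformation call at 120 hpf, brightfield; gain of signal vs DMSO baseline.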

A short description of test [8]: TOX21_p53_BLA_p2_viability: Viability Assessment in the Tox21 HCT-116 p53 Agonism Beta-lactamase Assay, Phase 2 (AID 2283591).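 Also: compound exposure lasted 16 h at 37 °C; actives lower the ATP signal meaning cytotoxicity.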 An outline of the steps: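 Cytotoxicity readout: CellTiter-Glo ATP luminescence, 30 min at room temperature, after the beta-lactamase read. Cells were HCT116 exposed 16 h at 37C to compounds pin-transferred at 217-fold dilution from DMSO stocks.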

Test [9] has as its target Cellular tumor antigen p53 (Homo sapiens) (UniProt P04637). In words: TOX21_p53_BLA_p2_ratio: Tox21 HCT-116 p53 Agonism Beta-lactamase Assay, Ratio, Phase 2 (AID 2283592). An outline of the steps: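 In this cell-based reporter format, HCT116 cells were dosed with chemicals delivered from DMSO by 217-fold dilution and incubated 16 h at 37C. Emission at 460 and 530 nm after 2 h CCF4-AM loading provided the ratio, fitted upward versus DMSO.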

The nature of test [10]: TOX21_p53_BLA_p3_viability: Viability Assessment in the Tox21 HCT-116 p53 Agonism Beta-lactamase Assay, Phase 3 (AID 2283593).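 Also: cells exposed to compound for 16 h before reading.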 The method in brief:
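Cellular ATP was quantified by CellTiter-Glo luminescence, read after 30 min at room temperature. Beforehand, HCT116 cells (4000/well) received compound 5 h post-seeding, 217-fold diluted from DMSO, then incubated 16 h at 37C.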

The target in test [11] is Cellular tumor antigen p53 (Homo sapiens) (UniProt P04637). Description: TOX21_p53_BLA_p3_ratio: Tox21 HCT-116 p53 Agonism Beta-lactamase Assay, Ratio, Phase 3 (AID 2283596). The method in brief: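 HCT116 p53-bla cells (4000/well) given compound in DMSO (217-fold dilution) after 5 h, incubated 16 h at 37C. CCF4-AM substrate 2 h at room temperature; 460/530 nm emission ratio, gain fitted against DMSO.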

Test [12] can be described thus: TOX21_p53_BLA_p4_viability: Viability Assessment in the Tox21 HCT-116 p53 Agonism Beta-lactamase Assay, Phase 4 (AID 2283597).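 Also: hits lower the luminescence signal meaning cytotoxicity.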 An outline of the steps: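 We seeded HCT116 p53 reporter cells at 4000/well and waited 5 h. We then added compounds in DMSO at a 217-fold dilution and incubated for 16 h. Viability was read as CellTiter-Glo luminescence after 30 min at RT.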

The target of test [13] is Cellular tumor antigen p53 (Homo sapiens) (UniProt P04637). In words: TOX21_p53_BLA_p5_ratio: Tox21 HCT-116 p53 Agonism Beta-lactamase Assay, Ratio, Phase 5 (AID 2283599). The method in brief: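 Beta-lactamase reporter ratio (blue 460 nm over green 530 nm, 405 nm excitation) after 2 h CCF4-AM loading, in HCT-116 cells exposed 16 h at 37 C to compounds pinned at 217-fold dilution. Increases relative to DMSO baseline scored.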

Test [14] shares this target. In words: TOX21_p53_BLA_p4_ratio: Tox21 HCT-116 p53 Agonism Beta-lactamase Assay, Ratio, Phase 4 (AID 2283601). An outline of the steps:
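Signal is the blue/green (460nm/530nm) ratio of cleaved versus uncleaved CCF4-AM substrate, read after 2 h substrate loading. Cells were HCT116 carrying the p53-responsive beta-lactamase reporter, dosed 16 h at 37C, 5% CO2; CellTiter-Glo measured in parallel.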

Test [15] can be described thus: Tanguay_ZF_120hpf_MORT_legacy: (Legacy) Oregon State University Tanguay Lab 120 Hour Post-fertilization zebrafish Assay for Mortality (AID 2283633). An outline of the steps:
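Brightfield scoring of embryo death (binary) at 24 and 120 hpf; static exposure 6–120 hpf, 28C, sealed and foil-covered. Pronase-dechorionated 5D wild-type larvae, single embryo per well. DMSO 0.64% v/v; trimethyltin chloride 5uM positive control.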

A short description of test [16]: Tanguay_ZF_120hpf_SOMI_legacy: (Legacy) Oregon State University Tanguay Lab 120 Hour Post-fertilization zebrafish Assay for Somite Malformation (AID 2283647). The method in brief:
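Binary brightfield scoring of somite defects at 120 hpf in 5D wild-type larvae; one dechorionated embryo per well, static exposure from 6 hpf, 28C, sealed and dark. Final DMSO 0.64%; trimethyltin chloride 5uM positive control.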

Test [17] in a line: TOX21_p53_BLA_p5_viability: Viability Assessment in the Tox21 HCT-116 p53 Agonism Beta-lactamase Assay, Phase 5 (AID 2283600). The method in brief:
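Compounds, pinned from DMSO at 217-fold dilution, were left on the cells for 16 h. The viability endpoint was ATP content measured by CellTiter-Glo luminescence, where falling signal reflects cytotoxicity.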

What is called AC50 is the concentration at which the activity in the assay is half-maximal.

Cellular tumor antigen p53 (Homo sapiens), sequence (P04637 whole entry, looked up): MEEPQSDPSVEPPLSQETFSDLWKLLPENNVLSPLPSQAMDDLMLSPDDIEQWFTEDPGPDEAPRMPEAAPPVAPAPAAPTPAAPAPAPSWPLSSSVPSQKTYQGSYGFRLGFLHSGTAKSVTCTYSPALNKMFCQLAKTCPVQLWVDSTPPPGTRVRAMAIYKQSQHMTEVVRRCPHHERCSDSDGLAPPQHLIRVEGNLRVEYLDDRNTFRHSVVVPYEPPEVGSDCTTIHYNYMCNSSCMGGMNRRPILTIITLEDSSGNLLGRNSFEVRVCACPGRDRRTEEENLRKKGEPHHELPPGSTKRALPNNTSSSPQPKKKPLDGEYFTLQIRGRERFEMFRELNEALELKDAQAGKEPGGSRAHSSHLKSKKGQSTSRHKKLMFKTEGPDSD

Consider `CNC(=O)CSP(=S)(OC)OC`, for which the compound was called inactive in test [1], in [2], in test [3], in [4], in test [5] and in test [6]. In test [7], the compound was called inactive.

`O=C(Nc1ccccc1)Nc1cnns1`: the result in test [8], in [10], in [11], in test [12], in [13] and in test [15] was inactive. Besides, the compound was classed as inactive in test [1], in test [2], in [3], in [4], in test [5] and in [6]. Also, the compound was called inactive in test [16] and in test [7]. Also, the values for the AC50 in [9] and in test [14] were 64.1 µM (active) and 52.9 µM (active), respectively.

With `O=[N+]([O-])c1c(Cl)c(Cl)c(Cl)c(Cl)c1Cl`, the call in [8], in [9], in [10], in [11], in test [12] and in test [13] was inactive. Also, the result in [17], in test [14], in test [1], in test [2], in test [3] and in test [4] was inactive. In addition, the outcome in test [5], in test [6], in [16] and in [7] was inactive.

Regarding `Cc1[nH]c(=O)n(C(C)(C)C)c(=O)c1Cl`, the result in [15], in test [1], in test [3], in [4], in test [5] and in [6] was inactive. Moreover, the outcome in test [16] and in [7] was inactive.

As to `O=C(NC(=O)c1c(F)cccc1F)Nc1ccc(OC(F)(F)C(F)OC(F)(F)F)c(Cl)c1` (stereo not drawn), the compound was called inactive in [15], in test [1], in [3], in [4], in test [5] and in [6]. In addition, the result in test [16] and in test [7] was inactive.

With `CNC(=O)Oc1cccc(N=CN(C)C)c1`, the compound was classed as inactive in test [12], in test [13], in test [14], in test [15], in test [2] and in test [3]. The outcome in test [5], in test [6], in test [16] and in test [7] was inactive.

On to `CC(C)OC(=O)Nc1cccc(Cl)c1`, for which the result in [9], in test [10], in [11], in test [12], in [13] and in test [14] was inactive. Besides, the result in [15], in test [1], in test [2], in test [3], in test [6] and in [16] was inactive. Further, the outcome in test [7] was inactive. Moreover, in [4], the AC50 is 34.2 µM (active).

On to `C#CCN1C(=O)COc2cc(F)c(N3C(=O)C4=C(CCCC4)C3=O)cc21`, for which the outcome in test [15], in test [1], in test [2], in test [3], in [4] and in test [5] was inactive. In addition, the result in test [6], in [16] and in test [7] was inactive.
